# According to ChEMBL document CHEMBL3988442, “University of Dundee, Small-Polar-MMV Screening Library” (2021):
# For some of these results: Entries with a potency or affinity are not part of this list.
# Tests used:
# Design in all cases: scale not given: direction of the effect not stated beside the values
# [1] = target: Protein translocase subunit SecA (Escherichia coli (strain K12)) (UniProt P10408); experiment: Assay to Identify E. coli SecA ATPase Inhibitors; type: functional; conditions: 30 µM
# [2] = target: T1, Ubiquitin-activating enzyme e1, putative (Leishmania donovani (strain BPK282A1)) (UniProt E9BSI1); experiment: Leishmania donovani Ubiquitin Activating Enzyme (LdE1); type: functional; conditions: 30 µM
# T1 sequence (whole entry): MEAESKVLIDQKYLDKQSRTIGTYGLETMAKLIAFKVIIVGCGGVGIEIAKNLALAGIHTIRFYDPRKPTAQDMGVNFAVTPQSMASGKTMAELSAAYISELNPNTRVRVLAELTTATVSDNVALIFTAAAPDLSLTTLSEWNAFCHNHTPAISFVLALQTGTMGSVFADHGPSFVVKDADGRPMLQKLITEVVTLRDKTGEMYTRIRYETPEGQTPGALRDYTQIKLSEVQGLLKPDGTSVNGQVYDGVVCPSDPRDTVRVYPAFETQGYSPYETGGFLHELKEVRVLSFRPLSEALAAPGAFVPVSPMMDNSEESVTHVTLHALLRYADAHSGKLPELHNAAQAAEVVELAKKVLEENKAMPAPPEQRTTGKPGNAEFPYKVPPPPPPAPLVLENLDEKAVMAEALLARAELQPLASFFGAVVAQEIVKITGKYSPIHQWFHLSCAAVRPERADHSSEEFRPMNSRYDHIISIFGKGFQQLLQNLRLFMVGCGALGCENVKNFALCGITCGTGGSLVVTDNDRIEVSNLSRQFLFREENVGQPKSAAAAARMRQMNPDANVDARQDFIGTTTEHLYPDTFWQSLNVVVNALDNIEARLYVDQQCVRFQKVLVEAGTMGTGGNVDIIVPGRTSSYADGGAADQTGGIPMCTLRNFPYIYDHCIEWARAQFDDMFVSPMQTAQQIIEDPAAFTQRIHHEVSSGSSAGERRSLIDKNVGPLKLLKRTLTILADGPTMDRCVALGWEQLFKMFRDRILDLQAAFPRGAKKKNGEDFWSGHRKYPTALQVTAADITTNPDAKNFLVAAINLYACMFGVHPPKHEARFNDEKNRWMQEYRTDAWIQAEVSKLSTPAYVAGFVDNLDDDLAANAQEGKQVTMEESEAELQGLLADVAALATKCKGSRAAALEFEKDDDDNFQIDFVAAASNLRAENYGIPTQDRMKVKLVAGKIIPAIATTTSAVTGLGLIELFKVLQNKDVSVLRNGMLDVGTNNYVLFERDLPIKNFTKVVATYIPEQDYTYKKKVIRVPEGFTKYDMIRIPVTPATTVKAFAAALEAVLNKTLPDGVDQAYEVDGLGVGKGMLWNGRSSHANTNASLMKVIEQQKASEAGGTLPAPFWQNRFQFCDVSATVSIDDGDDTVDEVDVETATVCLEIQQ
# [3] = target: AMP-activated protein kinase, AMPK (Homo sapiens) (UniProt P54646+O43741+P54619+Q9UGJ0+Q9Y478+Q13131+Q9UGI9); experiment: AMP-dependent Kinase enzyme assay. An in vitro enzyme assay that detects ADP turnover that is directly proportional to AMPK activity. This uses naive AMPK that is activated during the assay with MK-8722; type: functional; conditions: 30 µM
# [4] = target: Sialic acid-binding Ig-like lectin 9 (Homo sapiens) (UniProt Q9Y336); experiment: Hs-Siglec9 ALPHAscreen SOP 20170721; conditions: 10 µM
# Trypanosoma cruzi = experiment: Trypanosoma cruzi phosphomannomutase and mannose-1-phosphate guanylyltransferase assay; type: functional; conditions: 10 µM
# [5] = target: T2, Arginase-2, mitochondrial (Homo sapiens) (UniProt P78540); experiment: in vitro enzyme assay to detect the production of urea directly proportional to the activity of Arginase II; type: functional; conditions: 33.3 µM; also: in the data most compounds retested in dose-response had high values
# T2 sequence (whole entry): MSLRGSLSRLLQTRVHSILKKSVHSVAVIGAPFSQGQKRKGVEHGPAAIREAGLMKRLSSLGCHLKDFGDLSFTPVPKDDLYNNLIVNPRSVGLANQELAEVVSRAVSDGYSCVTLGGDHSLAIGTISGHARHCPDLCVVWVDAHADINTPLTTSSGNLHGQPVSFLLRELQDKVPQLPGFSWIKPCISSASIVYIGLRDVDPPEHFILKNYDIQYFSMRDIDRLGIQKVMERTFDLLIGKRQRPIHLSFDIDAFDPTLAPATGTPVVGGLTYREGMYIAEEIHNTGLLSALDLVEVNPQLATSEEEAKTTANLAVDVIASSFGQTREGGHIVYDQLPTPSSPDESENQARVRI
# [6] = target: T3, Proteasome subunit beta (Trypanosoma cruzi) (UniProt O96673); experiment: Trypanosoma cruzi proteasome chymotrypsin-like activity (TcProtChymo) assay.; also: in the data most compounds retested in dose-response had high values; type: functional; conditions: 9.37 µM
# T3 sequence (whole entry): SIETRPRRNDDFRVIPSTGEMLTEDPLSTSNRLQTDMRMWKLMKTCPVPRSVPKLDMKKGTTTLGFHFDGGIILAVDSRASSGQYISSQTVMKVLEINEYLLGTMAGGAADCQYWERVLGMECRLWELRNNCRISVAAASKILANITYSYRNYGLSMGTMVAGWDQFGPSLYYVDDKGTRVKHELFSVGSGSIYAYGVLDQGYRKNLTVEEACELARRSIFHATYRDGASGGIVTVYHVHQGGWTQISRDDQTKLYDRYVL
# Homo sapiens = organism: Homo sapiens; experiment: To identify inhibition of the IFN signalling (Jak-Stat) pathway via expression of an eGFP reporter gene under the control of an IFN-stimulated response element (ISRE) containing MxA promoter.; type: functional; conditions: 30 µM
# [7] = target: T4, Tyrosyl-tRNA synthetase, putative (Trypanosoma cruzi (strain CL Brener)) (UniProt Q4DSP6); experiment: Trypanosoma cruzi tyrosyl tRNA synthetase (TcYRS) _High Tyrosine SOP; type: functional; conditions: 30 µM; also: in the data most compounds retested in dose-response had high values
# T4 sequence (whole entry): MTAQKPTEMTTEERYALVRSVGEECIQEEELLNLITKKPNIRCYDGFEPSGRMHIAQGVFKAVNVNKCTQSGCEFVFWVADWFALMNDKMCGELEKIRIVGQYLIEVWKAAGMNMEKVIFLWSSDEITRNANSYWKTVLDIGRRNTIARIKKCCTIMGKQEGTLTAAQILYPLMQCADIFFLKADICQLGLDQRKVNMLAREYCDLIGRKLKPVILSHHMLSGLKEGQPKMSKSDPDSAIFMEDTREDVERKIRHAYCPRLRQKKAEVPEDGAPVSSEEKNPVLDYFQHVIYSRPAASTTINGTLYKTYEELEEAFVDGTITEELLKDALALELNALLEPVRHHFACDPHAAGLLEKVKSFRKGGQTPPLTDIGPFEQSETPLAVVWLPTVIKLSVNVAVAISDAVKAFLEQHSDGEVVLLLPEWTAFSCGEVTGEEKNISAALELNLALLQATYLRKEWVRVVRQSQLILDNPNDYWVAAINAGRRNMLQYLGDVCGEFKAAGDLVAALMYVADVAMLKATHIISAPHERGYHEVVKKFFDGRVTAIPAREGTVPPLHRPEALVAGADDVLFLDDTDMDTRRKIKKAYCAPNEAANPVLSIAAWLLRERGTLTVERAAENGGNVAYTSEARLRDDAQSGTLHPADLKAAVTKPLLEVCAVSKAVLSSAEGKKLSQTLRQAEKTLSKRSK
# [8] = target: T4, Tyrosyl-tRNA synthetase, putative (Trypanosoma cruzi (strain CL Brener)); experiment: Trypanosoma cruzi tyrosyl tRNA synthetase (TcYRS) SOP; type: functional; conditions: 30 µM
# [9] = target: Chromo domain-containing protein 1 (Saccharomyces cerevisiae (strain ATCC 204508 / S288c) (Baker's yeast)) (UniProt P32657); experiment: ScCHD-1 Enzyme Inhibition Assay; type: functional; conditions: 30 µM; also: in the data most compounds retested in dose-response had high values
# Sequence of Chromo domain-containing protein 1 (Saccharomyces cerevisiae (strain ATCC 204508 / S288c) (Baker's yeast)) (P32657 whole entry, the tested form may be a part): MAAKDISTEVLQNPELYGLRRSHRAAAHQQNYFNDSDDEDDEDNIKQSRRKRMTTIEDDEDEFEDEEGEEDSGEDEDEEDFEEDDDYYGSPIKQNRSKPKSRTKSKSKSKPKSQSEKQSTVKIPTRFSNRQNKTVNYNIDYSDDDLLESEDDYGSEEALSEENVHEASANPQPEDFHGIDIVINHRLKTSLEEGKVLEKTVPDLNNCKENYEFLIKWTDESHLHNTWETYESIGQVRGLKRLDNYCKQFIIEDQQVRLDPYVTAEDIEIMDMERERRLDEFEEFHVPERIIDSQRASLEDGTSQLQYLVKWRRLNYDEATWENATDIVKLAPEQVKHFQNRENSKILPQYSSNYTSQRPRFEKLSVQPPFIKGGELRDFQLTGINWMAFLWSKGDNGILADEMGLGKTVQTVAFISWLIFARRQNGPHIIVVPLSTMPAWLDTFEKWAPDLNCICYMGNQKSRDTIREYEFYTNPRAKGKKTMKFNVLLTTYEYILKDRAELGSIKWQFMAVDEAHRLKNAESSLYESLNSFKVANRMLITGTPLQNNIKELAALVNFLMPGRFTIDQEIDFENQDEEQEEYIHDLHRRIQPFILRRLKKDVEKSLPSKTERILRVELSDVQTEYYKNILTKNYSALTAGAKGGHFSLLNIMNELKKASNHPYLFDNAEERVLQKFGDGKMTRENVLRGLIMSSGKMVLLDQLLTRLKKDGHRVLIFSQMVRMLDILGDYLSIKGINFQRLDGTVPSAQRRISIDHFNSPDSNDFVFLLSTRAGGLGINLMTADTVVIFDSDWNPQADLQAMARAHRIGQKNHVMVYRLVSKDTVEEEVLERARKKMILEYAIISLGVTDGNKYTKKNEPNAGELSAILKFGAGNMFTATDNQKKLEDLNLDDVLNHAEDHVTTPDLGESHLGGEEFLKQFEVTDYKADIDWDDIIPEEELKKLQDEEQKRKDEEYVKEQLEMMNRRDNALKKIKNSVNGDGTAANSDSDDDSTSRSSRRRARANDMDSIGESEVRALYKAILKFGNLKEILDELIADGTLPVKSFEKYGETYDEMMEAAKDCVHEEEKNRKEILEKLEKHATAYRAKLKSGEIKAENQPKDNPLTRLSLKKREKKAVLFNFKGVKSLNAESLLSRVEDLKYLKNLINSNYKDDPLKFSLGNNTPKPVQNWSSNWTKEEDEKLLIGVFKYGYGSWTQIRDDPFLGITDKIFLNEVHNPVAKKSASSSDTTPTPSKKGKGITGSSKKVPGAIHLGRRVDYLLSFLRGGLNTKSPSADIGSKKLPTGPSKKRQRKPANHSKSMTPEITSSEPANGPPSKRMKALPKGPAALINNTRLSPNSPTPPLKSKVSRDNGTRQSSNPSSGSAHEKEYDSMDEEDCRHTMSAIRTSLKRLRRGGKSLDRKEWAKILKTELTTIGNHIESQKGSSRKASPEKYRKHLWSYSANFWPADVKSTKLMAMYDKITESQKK
# Sequence of Sialic acid-binding Ig-like lectin 9 (Homo sapiens) (Q9Y336 whole entry): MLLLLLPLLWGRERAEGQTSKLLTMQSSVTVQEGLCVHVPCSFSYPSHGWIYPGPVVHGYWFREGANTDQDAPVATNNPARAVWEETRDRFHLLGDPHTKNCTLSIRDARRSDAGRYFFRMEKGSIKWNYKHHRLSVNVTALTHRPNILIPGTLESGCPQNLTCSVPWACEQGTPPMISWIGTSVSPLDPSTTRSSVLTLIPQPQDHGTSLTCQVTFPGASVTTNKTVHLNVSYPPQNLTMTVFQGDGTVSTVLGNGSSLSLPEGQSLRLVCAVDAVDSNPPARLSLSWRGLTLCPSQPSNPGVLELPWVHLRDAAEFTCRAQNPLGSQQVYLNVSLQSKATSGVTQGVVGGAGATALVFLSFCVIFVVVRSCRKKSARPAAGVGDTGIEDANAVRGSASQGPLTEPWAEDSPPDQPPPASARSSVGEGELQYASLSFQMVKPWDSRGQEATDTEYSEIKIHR
# Sequence of Protein translocase subunit SecA (Escherichia coli (strain K12)) (P10408 whole entry): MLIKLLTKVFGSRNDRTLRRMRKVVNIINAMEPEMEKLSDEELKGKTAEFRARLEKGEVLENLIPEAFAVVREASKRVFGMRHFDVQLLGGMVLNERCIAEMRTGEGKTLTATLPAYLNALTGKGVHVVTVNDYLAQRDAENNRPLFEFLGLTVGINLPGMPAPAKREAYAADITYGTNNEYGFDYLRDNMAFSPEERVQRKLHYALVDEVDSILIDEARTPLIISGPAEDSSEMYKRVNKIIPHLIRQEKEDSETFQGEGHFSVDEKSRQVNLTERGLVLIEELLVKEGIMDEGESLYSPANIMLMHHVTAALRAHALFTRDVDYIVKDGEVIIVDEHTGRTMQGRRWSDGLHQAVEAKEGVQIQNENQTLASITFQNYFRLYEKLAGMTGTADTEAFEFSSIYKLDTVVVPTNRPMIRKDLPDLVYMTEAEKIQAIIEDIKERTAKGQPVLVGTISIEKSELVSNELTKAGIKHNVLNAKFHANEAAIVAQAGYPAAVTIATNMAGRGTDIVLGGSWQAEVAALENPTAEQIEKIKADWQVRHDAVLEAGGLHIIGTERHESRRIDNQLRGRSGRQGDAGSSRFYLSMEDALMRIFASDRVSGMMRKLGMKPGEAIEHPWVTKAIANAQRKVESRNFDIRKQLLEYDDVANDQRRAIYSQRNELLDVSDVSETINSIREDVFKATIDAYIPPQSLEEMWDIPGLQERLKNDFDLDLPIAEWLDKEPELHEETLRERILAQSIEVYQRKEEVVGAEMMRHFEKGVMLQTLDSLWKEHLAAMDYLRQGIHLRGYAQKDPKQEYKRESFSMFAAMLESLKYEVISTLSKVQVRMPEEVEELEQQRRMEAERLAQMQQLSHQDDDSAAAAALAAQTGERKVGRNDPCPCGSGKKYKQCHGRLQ
SMILES,Percent Effect [1],Percent Effect [2],Percent Effect [3],Percent Effect [4],Percent Effect (Trypanosoma cruzi),Percent Effect [5],Percent Effect [6],Percent Effect (Homo sapiens),Percent Effect [7],Percent Effect [8],Percent Effect [9]
c1cc2n(n1)CC(CNCc1ccc(OCC3CC3)nc1)CN2 (stereo not given),-1.23%,20.8%,11.1%,4.04%,7.68%,0.356%,3.04%,-0.525%,13.6%,24.4%,-9.69%
CCc1nnc(CN(C)c2nc(C(C)C)nc3c2cnn3C)o1,3.23%,4.17%,6.88%,-0.661%,-3.6%,2.21%,16.8%,-1.37%,-2.1%,2.56%,1.23%
CCOc1cc(C(=O)N2CCCC(c3noc(C)n3)C2)ccn1 (stereo not given),-5.03%,10.5%,-4.05%,13.6%,-2.15%,-1.08%,2.12%,-18.5%,5.42%,11.1%,-2.64%
CN(C)C(=O)N1CCN(Cc2ccccc2)[C@@H]2CS(=O)(=O)C[C@@H]21,-0.429%,2.7%,-4.73%,3.84%,4.25%,-1.43%,10.9%,4.04%,7.94%,17.1%,-3.7%
O=C1CCC(C(=O)NCc2nncn2-c2ccccc2)CN1 (stereo not given),-6.76%,10.8%,-10.2%,20.8%,3.68%,-7.21%,1.8%,7.93%,2.46%,23.5%,-12.7%
CCC1CN(CC(=O)N2CCC2)CCN1CCOC (stereo not given),-2.71%,13.5%,-12.7%,13.2%,3.49%,-8.82%,7.03%,1.78%,8.37%,28.4%,-9.71%
Cc1nc(C)n(CC2CCCN2CC(=O)Nc2cc(C(C)C)no2)n1 (stereo not given),-3.86%,18.4%,-3.35%,10.4%,1.03%,-0.36%,8.21%,22.5%,4.43%,16.1%,-3.86%
CCc1noc(C)c1C(=O)N1CCCC1c1c(C)nn(C)c1OC (stereo not given),-2.91%,-2.53%,2.09%,2.98%,2.36%,-3.42%,-3.03%,-17.3%,1.48%,1.27%,0.826%
Cc1cnc(C(=O)N2CCCN(Cc3csc(C)n3)CC2)cn1,-5.93%,13.7%,-7.71%,11.9%,6.75%,2%,18.8%,-1.38%,5.21%,8.64%,-12.5%
Cc1nc(N2CCN(C)CC2)ncc1C(=O)N1CC(C)(C)C(C)(O)C1 (stereo not given),-0.364%,2.7%,6.69%,-5.09%,-9.09%,-8.19%,13%,11.1%,0%,-16.1%,103%
Cc1nc(C)n(CC2CN(CC(=O)Nc3nccs3)CCO2)n1 (stereo not given),-0.715%,1.39%,-0.871%,15.8%,3.98%,10.6%,7.19%,20.3%,5.26%,10.3%,-1.52%
Cc1nc2c(c(N3CC=CC3)n1)CCN(Cc1ccoc1)CC2,-7.04%,5.2%,2.16%,4.88%,-1.87%,1.38%,9.65%,-16.9%,3.23%,8.64%,1.68%
Cc1nc[nH]c1CN(C)CC1CCCN(CCc2ccc(Cl)cc2)C1 (stereo not given),0.978%,-5.48%,4.19%,6.4%,4.11%,10.4%,5.32%,61.3%,9.68%,2.5%,-4.79%
CN(Cc1ccccc1O)C(=O)NC1CCCN(c2ncccn2)C1 (stereo not given),-1.53%,15.8%,0.343%,-3.02%,-7.89%,-1.53%,6.01%,26.3%,2.45%,7.32%,-8.65%
Cc1cnn(CC2CCCCN2Cc2noc(C3CC3)n2)c1 (stereo not given),-2.92%,5.26%,2.62%,2.92%,0%,1.53%,9.86%,14.8%,7.35%,9.76%,-5.92%
c1cc(CNCc2ccc3c(c2)CCO3)cc(N2CCOCC2)n1,-6.07%,5.41%,-3.9%,-3.3%,-3.03%,0.744%,6.27%,2.63%,2.15%,6.17%,-4.71%
CNS(=O)(=O)c1ccc(CNC(=O)NCC2CCOC2)cc1 (stereo not given),-3.53%,15.6%,0.491%,2.49%,1.86%,-0.21%,11.7%,-1.37%,7.62%,14.1%,-9.18%
O=C(NCc1cnc2n1CCN(Cc1ccsc1)CC2)C1CCC1,-5.62%,8.11%,-0.353%,4.49%,0.293%,3.72%,5.24%,-5.3%,7.53%,13.6%,-4.47%
CN(CCNC(=O)Nc1ccncc1)C1CCCCC1,-4.37%,21.6%,-4.55%,6.96%,8.21%,-0.401%,16.6%,8.26%,5.42%,23.5%,-11%
O=C(C1CC1)N1CCC(c2nc(O)c3c(n2)CCN(C2CCCC2)C3)C1 (stereo not given),-5.51%,13.3%,6.57%,-6.26%,-4.33%,1.17%,5.55%,11.8%,1.06%,6.41%,-7.54%
